# Data taken from the supplement of paper PMC4022240.
# ± gives the standard deviation.
# T1: HaloTag-ATRX ADD domain (163-292)
# T1 chain: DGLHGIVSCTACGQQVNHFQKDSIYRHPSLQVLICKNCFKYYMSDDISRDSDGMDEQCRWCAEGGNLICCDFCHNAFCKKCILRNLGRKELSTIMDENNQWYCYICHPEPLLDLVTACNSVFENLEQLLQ
# What was measured:
# Assay in all cases: peptide microarray binding signal (635 nm), min-max normalized on array (fraction of array maximum); higher = stronger binding
# [1] = target: T1, HaloTag-ATRX ADD domain (163-292)
# How it was run: (§1)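 Within each library, mean intensities of triplicate spots were min-max scaled to give the binding signal. The spots were histone 13-mer peptide–cellulose conjugates on nitrocellulose with a Cy3 tracer, blocked overnight at 4°C. They were then probed for 1 h at 4°C using biotin-labelled HaloTag reader fusions (10 nM to 1 μM) with streptavidin-Alexa Fluor 647 or rabbit histone antibodies (1:10,000 to 1:2,000) with anti-rabbit Alexa 647, and scanned at 635 nm for signal and 532 nm for misprints on an Axon GenePix 4000B.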
# [2] = target: HaloTag-ING2 PHD (mouse Ing2 200-280)
# How it was run: as §1
# [3] = target: anti-H3K4me3 antibody ab8580
# How it was run: as §1
# [4] = target: anti-H3K9me3 antibody ab8898
# How it was run: as §1
# [5] = peptide region: H3 112-124, peptide modifications: H3K115me3 H3K122me3, binder concentration: 1:2,000 dilution
# [6] = peptide region: H3 112-124, peptide modifications: H3K115me3 H3K122me3, binder concentration: 1:10,000 dilution
# [7] = peptide region: H3 112-124, peptide modifications: H3R116me2a, binder concentration: 1:2,000 dilution
# [8] = peptide region: H3 112-124, peptide modifications: H3R116me2a, binder concentration: 1:10,000 dilution
# [9] = peptide region: H3 112-124, peptide modifications: H3K115me3 H3R116me2s, binder concentration: 1:2,000 dilution
# [10] = peptide region: H3 112-124, peptide modifications: H3K115me3 H3R116me2s, binder concentration: 1:10,000 dilution
# [11] = peptide region: H3 112-124, peptide modifications: H3K115me3 H3R116cit, binder concentration: 1:2,000 dilution
# [12] = peptide region: H3 112-124, peptide modifications: H3K115me3 H3R116cit, binder concentration: 1:10,000 dilution
# [13] = peptide region: H3 112-124, peptide modifications: H3K115me3, binder concentration: 1:2,000 dilution
# [14] = peptide region: H3 112-124, peptide modifications: H3K115me3, binder concentration: 1:10,000 dilution
# [15] = peptide region: H4 1-13, binder concentration: 1:2,000 dilution
# [16] = peptide region: H4 1-13, binder concentration: 1:10,000 dilution
# [17] = peptide region: H3 112-124, peptide modifications: H3K115me3 H3K122me2, binder concentration: 1:2,000 dilution
# [18] = peptide region: H3 112-124, peptide modifications: H3K115me3 H3K122me2, binder concentration: 1:10,000 dilution
# [19] = peptide region: H3 112-124, peptide modifications: H3R116me2s, binder concentration: 1:2,000 dilution
# [20] = peptide region: H3 112-124, peptide modifications: H3R116me2s, binder concentration: 1:10,000 dilution
# [21] = peptide region: H3 112-124, peptide modifications: H3K122me1, binder concentration: 1:2,000 dilution
# [22] = peptide region: H3 112-124, peptide modifications: H3K122me1, binder concentration: 1:10,000 dilution
# [23] = peptide region: H4 1-13, peptide modifications: H4K5ac H4K8ac, binder concentration: 1:2,000 dilution
# [24] = peptide region: H4 1-13, peptide modifications: H4K5ac H4K8ac, binder concentration: 1:10,000 dilution
binder,measurement,setting,value
IHAKRVTIMPKDI [H3 112-124 I H A Kme3 R V T I M P Kme3 D I],peptide microarray binding signal,"[1]; peptide region: H3 112-124, peptide modifications: H3K115me3 H3K122me3, binder concentration: 50 nM",0.00652 ± 0.00013
same,peptide microarray binding signal,"[1]; peptide region: H3 112-124, peptide modifications: H3K115me3 H3K122me3, binder concentration: 500 nM",0.014 ± 0.00024
same,peptide microarray binding signal,"[2]; peptide region: H3 112-124, peptide modifications: H3K115me3 H3K122me3, binder concentration: 10 nM",0.08 ± 0.013
same,peptide microarray binding signal,"[2]; peptide region: H3 112-124, peptide modifications: H3K115me3 H3K122me3, binder concentration: 100 nM",0.133 ± 0.011
same,peptide microarray binding signal,[3]; [5],0.0798 ± 0.017
same,peptide microarray binding signal,[3]; [6],0.0823 ± 0.0064
same,peptide microarray binding signal,[4]; [5],0.0648 ± 0.013
same,peptide microarray binding signal,[4]; [6],0.0227 ± 0.0026
IHAKRVTIMPKDI [H3 112-124 I H A K Rme2a V T I M P K D I],peptide microarray binding signal,"[1]; peptide region: H3 112-124, peptide modifications: H3R116me2a, binder concentration: 50 nM",0.00257 ± 3e-05
same,peptide microarray binding signal,"[1]; peptide region: H3 112-124, peptide modifications: H3R116me2a, binder concentration: 500 nM",0.00719 ± 0.00024
same,peptide microarray binding signal,"[2]; peptide region: H3 112-124, peptide modifications: H3R116me2a, binder concentration: 10 nM",0.00322 ± 3.5e-05
same,peptide microarray binding signal,"[2]; peptide region: H3 112-124, peptide modifications: H3R116me2a, binder concentration: 100 nM",0.007583 ± 5.2e-05
same,peptide microarray binding signal,[3]; [7],0.000396 ± 1.8e-05
same,peptide microarray binding signal,[3]; [8],0.000514 ± 1.1e-05
same,peptide microarray binding signal,[4]; [7],0.00154 ± 0.0003
same,peptide microarray binding signal,[4]; [8],0.00098
IHAKRVTIMPKDI [H3 112-124 I H A Kme3 Rme2s V T I M P K D I],peptide microarray binding signal,"[1]; peptide region: H3 112-124, peptide modifications: H3K115me3 H3R116me2s, binder concentration: 50 nM",0.00351 ± 6.2e-05
same,peptide microarray binding signal,"[1]; peptide region: H3 112-124, peptide modifications: H3K115me3 H3R116me2s, binder concentration: 500 nM",0.00576 ± 0.00044
same,peptide microarray binding signal,"[2]; peptide region: H3 112-124, peptide modifications: H3K115me3 H3R116me2s, binder concentration: 10 nM",0.0107 ± 0.00099
same,peptide microarray binding signal,"[2]; peptide region: H3 112-124, peptide modifications: H3K115me3 H3R116me2s, binder concentration: 100 nM",0.0126 ± 0.0027
same,peptide microarray binding signal,[3]; [9],0.00608 ± 0.0018
same,peptide microarray binding signal,[3]; [10],0.0069 ± 0.00085
same,peptide microarray binding signal,[4]; [9],0.0055 ± 0.00076
same,peptide microarray binding signal,[4]; [10],0.00386 ± 0.00058
IHAKRVTIMPKDI [H3 112-124 I H A Kme3 Rcit V T I M P K D I],peptide microarray binding signal,"[1]; peptide region: H3 112-124, peptide modifications: H3K115me3 H3R116cit, binder concentration: 50 nM",0.00821 ± 0.00022
same,peptide microarray binding signal,"[1]; peptide region: H3 112-124, peptide modifications: H3K115me3 H3R116cit, binder concentration: 500 nM",0.0148 ± 0.00063
same,peptide microarray binding signal,"[2]; peptide region: H3 112-124, peptide modifications: H3K115me3 H3R116cit, binder concentration: 10 nM",0.0661 ± 0.012
same,peptide microarray binding signal,"[2]; peptide region: H3 112-124, peptide modifications: H3K115me3 H3R116cit, binder concentration: 100 nM",0.0923 ± 0.011
same,peptide microarray binding signal,[3]; [11],0.0677 ± 0.0083
same,peptide microarray binding signal,[3]; [12],0.058 ± 0.0049
same,peptide microarray binding signal,[4]; [11],0.0746 ± 0.0023
same,peptide microarray binding signal,[4]; [12],0.0265 ± 0.00085
IHAKRVTIMPKDI [H3 112-124 I H A Kme3 R V T I M P K D I],peptide microarray binding signal,"[1]; peptide region: H3 112-124, peptide modifications: H3K115me3, binder concentration: 50 nM",0.00549 ± 0.00022
same,peptide microarray binding signal,"[1]; peptide region: H3 112-124, peptide modifications: H3K115me3, binder concentration: 500 nM",0.0171 ± 0.00049
same,peptide microarray binding signal,"[2]; peptide region: H3 112-124, peptide modifications: H3K115me3, binder concentration: 10 nM",0.026 ± 0.0073
same,peptide microarray binding signal,"[2]; peptide region: H3 112-124, peptide modifications: H3K115me3, binder concentration: 100 nM",0.00872 ± 0.00066
same,peptide microarray binding signal,[3]; [13],0.0334 ± 0.0055
same,peptide microarray binding signal,[3]; [14],0.0596 ± 0.027
same,peptide microarray binding signal,[4]; [13],0.0319 ± 0.041
same,peptide microarray binding signal,[4]; [14],0.0536 ± 0.0037
SGRGKGGKGLGKG [H4 1-13 S G R G K G G K G L G K G],peptide microarray binding signal,"[1]; peptide region: H4 1-13, binder concentration: 50 nM",0.00834 ± 0.00028
same,peptide microarray binding signal,"[1]; peptide region: H4 1-13, binder concentration: 500 nM",0.018 ± 0.0011
same,peptide microarray binding signal,"[2]; peptide region: H4 1-13, binder concentration: 10 nM",0.0037 ± 0.00019
same,peptide microarray binding signal,"[2]; peptide region: H4 1-13, binder concentration: 100 nM",0.00928 ± 0.00099
same,peptide microarray binding signal,[3]; [15],0.000189 ± 2e-06
same,peptide microarray binding signal,[3]; [16],0.00417 ± 0.00056
same,peptide microarray binding signal,[4]; [15],0.00211 ± 0.00074
same,peptide microarray binding signal,[4]; [16],0.00306 ± 0.00014
IHAKRVTIMPKDI [H3 112-124 I H A Kme3 R V T I M P Kme2 D I],peptide microarray binding signal,"[1]; peptide region: H3 112-124, peptide modifications: H3K115me3 H3K122me2, binder concentration: 50 nM",0.00464 ± 6.3e-05
same,peptide microarray binding signal,"[1]; peptide region: H3 112-124, peptide modifications: H3K115me3 H3K122me2, binder concentration: 500 nM",0.009477 ± 4.6e-05
same,peptide microarray binding signal,"[2]; peptide region: H3 112-124, peptide modifications: H3K115me3 H3K122me2, binder concentration: 10 nM",0.0436 ± 0.0022
same,peptide microarray binding signal,"[2]; peptide region: H3 112-124, peptide modifications: H3K115me3 H3K122me2, binder concentration: 100 nM",0.0676 ± 0.0025
same,peptide microarray binding signal,[3]; [17],0.0196 ± 0.00059
same,peptide microarray binding signal,[3]; [18],0.0182 ± 0.0013
same,peptide microarray binding signal,[4]; [17],0.0246 ± 0.0043
same,peptide microarray binding signal,[4]; [18],0.00894 ± 0.00038
IHAKRVTIMPKDI [H3 112-124 I H A K Rme2s V T I M P K D I],peptide microarray binding signal,"[1]; peptide region: H3 112-124, peptide modifications: H3R116me2s, binder concentration: 50 nM",0.00574 ± 0.00016
same,peptide microarray binding signal,"[1]; peptide region: H3 112-124, peptide modifications: H3R116me2s, binder concentration: 500 nM",0.0129 ± 0.00072
same,peptide microarray binding signal,"[2]; peptide region: H3 112-124, peptide modifications: H3R116me2s, binder concentration: 10 nM",0.00645 ± 0.00026
same,peptide microarray binding signal,"[2]; peptide region: H3 112-124, peptide modifications: H3R116me2s, binder concentration: 100 nM",0.014 ± 0.00075
same,peptide microarray binding signal,[3]; [19],0.00215 ± 0.00015
same,peptide microarray binding signal,[3]; [20],0.00285 ± 0.00021
same,peptide microarray binding signal,[4]; [19],0.00341 ± 0.00018
same,peptide microarray binding signal,[4]; [20],0.002306 ± 2.1e-05
IHAKRVTIMPKDI [H3 112-124 I H A K R V T I M P Kme D I],peptide microarray binding signal,"[1]; peptide region: H3 112-124, peptide modifications: H3K122me1, binder concentration: 50 nM",0.00429 ± 0.00037
same,peptide microarray binding signal,"[1]; peptide region: H3 112-124, peptide modifications: H3K122me1, binder concentration: 500 nM",0.0122 ± 0.0011
same,peptide microarray binding signal,"[2]; peptide region: H3 112-124, peptide modifications: H3K122me1, binder concentration: 10 nM",0.0077 ± 0.0008
same,peptide microarray binding signal,"[2]; peptide region: H3 112-124, peptide modifications: H3K122me1, binder concentration: 100 nM",0.00602 ± 0.00041
same,peptide microarray binding signal,[3]; [21],0.00168 ± 0.00019
same,peptide microarray binding signal,[3]; [22],0.00348 ± 0.0013
same,peptide microarray binding signal,[4]; [21],0.00251 ± 0.00011
same,peptide microarray binding signal,[4]; [22],0.00144 ± 5.1e-05
SGRGKGGKGLGKG [H4 1-13 S G R G Kac G G Kac G L G K G],peptide microarray binding signal,"[1]; peptide region: H4 1-13, peptide modifications: H4K5ac H4K8ac, binder concentration: 50 nM",0.00737 ± 0.00034
same,peptide microarray binding signal,"[1]; peptide region: H4 1-13, peptide modifications: H4K5ac H4K8ac, binder concentration: 500 nM",0.0151 ± 0.00043
same,peptide microarray binding signal,"[2]; peptide region: H4 1-13, peptide modifications: H4K5ac H4K8ac, binder concentration: 10 nM",0.00746 ± 6.7e-05
same,peptide microarray binding signal,"[2]; peptide region: H4 1-13, peptide modifications: H4K5ac H4K8ac, binder concentration: 100 nM",0.0206 ± 0.0023
same,peptide microarray binding signal,[3]; [23],0.00177 ± 8.8e-05
same,peptide microarray binding signal,[3]; [24],0.00285 ± 8.8e-05
same,peptide microarray binding signal,[4]; [23],0.00068 ± 7.5e-05
same,peptide microarray binding signal,[4]; [24],0.00156 ± 5.5e-05
